Test systems include EIF2AK1; EPHA1; EPHA2; EPHA3; EPHA4; EPHA5; EPHA6; EPHA7; EPHA8; EPHB1; EPHB2; EPHB3; EPHB4; EPHB6; ERBB2; ERBB3; ERBB4.
Common to all, as to details: concentration: 1 μM, replicates: in singlicate; n = 1
In a further assay the test system is T1, ERK1.
T1 construct: gene MAPK3

The subject of a further assay is T2, ERK2.
T2 construct: gene MAPK1

Another assay relates to T3, ERK3.
T3 construct: gene MAPK6

The structures appear in SMILES notation.
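Also: KINOMEscan kinase panel screen.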

Take `Cc1cc(N2CCC(NS(=O)(=O)c3ccc(F)cc3)CC2)nc(Nc2cccc(C#N)c2)n1.O=C(O)C(F)(F)F` [GSK1653537]: the “%Inh” value in the assay on EIF2AK1 came out at 0%; in the assay on EPHA1 it was 1%; in the assay on EPHA2 it was 0%; in the assay on EPHA3, 0%; with EPHA4, 7%; in the assay on EPHA5, 0%. In addition, the “%Inh” value in the assay on EPHA6 is recorded as 5%; in the assay with EPHA7 it was 6%; in the assay with EPHA8, 19%; in the assay with EPHB1 it was 15%; in the assay with EPHB2, 0%; in the assay on EPHB3 it was 1%. The “%Inh” value with EPHB4 was found to be 13%; in the assay with EPHB6, 8%; in the assay on ERBB2, 13%; with ERBB3 it was 0%; in the assay on ERBB4 it was 0%; in the assay with ERK1, 0%. Besides, the results for the “%Inh” value in the assay on ERK2 and in the assay with ERK3 were 0% and 7%, respectively.
On to `O=C(Nc1n[nH]c2nc(-c3ccco3)c(Br)cc12)c1ccc(CN2CCCC2)cc1.O=C(O)[C@H](O)[C@@H](O)C(=O)O` [SB-742352], for which the “%Inh” value stood at 0% in the assay on EIF2AK1; 3% in the assay with EPHA1; 0% with EPHA2; 0% in the assay with EPHA3; 100% in the assay with EPHA4; 0% in the assay with EPHA5. Moreover, the “%Inh” value was 100% in the assay with EPHA6; 0% with EPHA7; 7% with EPHA8; 6% in the assay with EPHB1; 47% in the assay on EPHB2; 0% in the assay with EPHB3. In addition, the “%Inh” value is 0% in the assay on EPHB4; 95.7% with EPHB6; 0% in the assay on ERBB2; 0% in the assay on ERBB3; 27% in the assay with ERBB4; 0% in the assay with ERK1. Also, the “%Inh” value in the assay on ERK2 and with ERK3 was 0% throughout.
For `COc1ccc(Nc2nccc(N3CCC(NC(=O)Nc4ccc5c(c4)OCO5)C3)n2)cc1` (stereo not drawn) [GSK1379745], the “%Inh” value came to 0% in the assay on EIF2AK1; 8% in the assay on EPHA1; 0% in the assay with EPHA2; 0% with EPHA3; 11% with EPHA4; 0% with EPHA5. The “%Inh” value in the assay on EPHA6 was determined as 19%; in the assay with EPHA7 it was 7%; in the assay on EPHA8, 20%; in the assay on EPHB1 it was 4%; in the assay on EPHB2, 0%; in the assay on EPHB3, 24%. Further, the “%Inh” value in the assay with EPHB4 amounted to 29%; in the assay with EPHB6, 47%; in the assay on ERBB2, 28%; in the assay with ERBB3, 28%; with ERBB4 it was 0%; in the assay with ERK1, 3%. The “%Inh” value in the assay with ERK2 was determined as 12%; in the assay on ERK3, 14%.
As for `Fc1ccc(-c2ncn(CCCNCc3ccccc3)c2-c2ccncc2)cc1`, the “%Inh” value in the assay with EIF2AK1 is given as 0%; in the assay with EPHA1, 4%; with EPHA2, 10%; in the assay on EPHA3 it was 0%; with EPHA4, 6%; in the assay on EPHA5, 7%. Also, the “%Inh” value in the assay on EPHA6 worked out at 23%; in the assay with EPHA7 it was 0%; with EPHA8, 19%; in the assay on EPHB1, 15%; with EPHB2 it was 14%; in the assay on EPHB3, 19%. Moreover, the “%Inh” value with EPHB4 is on record as 17%; with EPHB6, 36%; in the assay with ERBB2, 10%; in the assay on ERBB3, 23%; in the assay with ERBB4 it was 0%; with ERK1, 5%. For the same compound, the figures for the “%Inh” value with ERK2 and in the assay on ERK3 were 14% and 0%, respectively.
On to `COc1cc2c(Nc3cccc(NC(=O)c4ccccc4)c3)ncnc2cc1OCCCN1CCOCC1` [GSK223810], for which the “%Inh” value in the assay on EIF2AK1 is listed as 0%; in the assay on EPHA1, 7%; in the assay with EPHA2, 29%; in the assay with EPHA3 it was 6%; in the assay with EPHA4, 6%; with EPHA5, 0%. The “%Inh” value came to 2% with EPHA6; 3% with EPHA7; 24% in the assay on EPHA8; 4% in the assay with EPHB1; 0% in the assay with EPHB2; 5% with EPHB3. For the same compound, the “%Inh” value in the assay with EPHB4 is 0%; with EPHB6 it was 60%; in the assay on ERBB2 it was 18%; in the assay on ERBB3 it was 0%; in the assay with ERBB4 it was 55%; with ERK1 it was 0%. The “%Inh” value in the assay on ERK2 and with ERK3 was 0% throughout.
As for `O=C(Nc1ccccc1F)NC1CCN(c2ccnc(Nc3ccc(F)cc3)n2)C1` (stereo not drawn) [GSK1379722], the “%Inh” value in the assay with EIF2AK1 came to 0%; with EPHA1, 0%; with EPHA2 it was 8%; with EPHA3, 0%; with EPHA4 it was 0%; in the assay with EPHA5 it was 0%. Also, the “%Inh” value in the assay with EPHA6 is given as 4%; in the assay on EPHA7, 5%; in the assay on EPHA8, 14%; in the assay with EPHB1, 11%; with EPHB2, 0%; with EPHB3 it was 17%. In addition, the “%Inh” value in the assay on EPHB4 turned out to be 0%; in the assay with EPHB6 it was 17%; with ERBB2, 30%; with ERBB3, 3%; in the assay with ERBB4, 0%; with ERK1 it was 100%. Besides, the “%Inh” value is 0% in the assay on ERK2 and 13% in the assay on ERK3.
As for `CS(=O)(=O)CCNCc1nc(-c2ccc3ncnc(Nc4ccc(OCc5cccc(F)c5)c(Cl)c4)c3c2)cs1.Cl` [GW583340], the “%Inh” value in the assay with EIF2AK1 is given as 0%; with EPHA1, 5%; in the assay on EPHA2, 0%; in the assay with EPHA3, 13%; with EPHA4 it was 0%; in the assay on EPHA5, 0%. Also, the “%Inh” value in the assay with EPHA6 is 0%; in the assay with EPHA7, 0%; with EPHA8, 0%; in the assay on EPHB1, 1%; in the assay with EPHB2 it was 0%; with EPHB3, 0%. Moreover, the “%Inh” value in the assay on EPHB4 is given as 5%; in the assay with EPHB6, 19%; in the assay with ERBB2, 99.7%; in the assay with ERBB3, 0%; in the assay with ERBB4, 99.1%; in the assay with ERK1, 0%. In addition, the “%Inh” value is recorded as 0% with ERK2 and 12% in the assay on ERK3.
As to `FC(F)(F)c1ccc(-c2nn3ncccc3c2-c2ccnc(Nc3cccc(C(F)(F)F)c3)n2)cc1` [GW828205], the “%Inh” value with EIF2AK1 was 0%; with EPHA1 it was 34%; in the assay with EPHA2, 19%; in the assay on EPHA3 it was 0%; in the assay with EPHA4, 81%; with EPHA5, 0%. Besides, the “%Inh” value in the assay on EPHA6 worked out at 78%; in the assay on EPHA7 it was 0%; in the assay with EPHA8, 0%; with EPHB1, 2%; with EPHB2, 1%; with EPHB3, 68%. Besides, the “%Inh” value with EPHB4 was found to be 55%; in the assay with EPHB6 it was 0%; in the assay with ERBB2, 13%; with ERBB3, 27%; in the assay with ERBB4 it was 35%; with ERK1, 0%. Also, the “%Inh” value in the assay with ERK2 turned out to be 3%; in the assay with ERK3 it was 0%.
`N#Cc1ccc(Oc2ccc(Nc3ncnc4cc[nH]c34)cc2Cl)cc1`: the “%Inh” value was 5% with EIF2AK1; 1% in the assay on EPHA1; 0% in the assay with EPHA2; 0% in the assay on EPHA3; 23% in the assay on EPHA4; 0% in the assay with EPHA5. Besides, the “%Inh” value with EPHA6 amounted to 23%; in the assay with EPHA7, 2%; in the assay on EPHA8, 1%; in the assay with EPHB1, 5%; in the assay with EPHB2 it was 8%; in the assay with EPHB3 it was 21%. Further, the “%Inh” value in the assay with EPHB4 came to 24%; in the assay on EPHB6 it was 33%; in the assay with ERBB2 it was 79%; in the assay with ERBB3, 9%; in the assay on ERBB4, 76%; in the assay with ERK1, 0%. The “%Inh” value with ERK2 came to 6%; in the assay on ERK3 it was 0%.

Values taken from publication PMC5540273 (PLoS ONE, 2017).
